Data published in the supplement of paper PMC6555819.

How the values were obtained:
Test in all cases: PBM binding z-score (relative to random genomic background probes); higher = stronger binding; sequences stand for … in GC…GCGATTGACAGCGTAGAATGAAGG
[1] = system: FXR:RXRa (NR concentration 270 nM, RXRa partner concentration 90 nM)
Method in brief: (§1)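 Antibodies against each partner of ligand-free nuclear receptor dimers (one per run) detected binding on custom Agilent 4×180K protein-binding microarrays after 1 h incubation. The double-stranded probes had 34-nt variable regions carrying direct-repeat seeds, single-nucleotide variants, half-site ablations and random human genomic background sequences. Binding z-scores, from regression-normalized fluorescence, use the random background probes as reference.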

[2] = system: LXRa:RXRa (NR concentration 270 nM, RXRa partner concentration 90 nM)
Method in brief: as §1

[3] = system: LXRa homodimer (NR concentration 270 nM)
Method in brief: as §1

[4] = system: LXRb:RXRa (NR concentration 270 nM, RXRa partner concentration 90 nM)
Method in brief: as §1

[5] = system: LXRb homodimer (NR concentration 270 nM)
Method in brief: as §1

[6] = system: PPARa:RXRa (NR concentration 270 nM, RXRa partner concentration 90 nM)
Method in brief: as §1

[7] = system: PPARg:RXRa (NR concentration 180 nM, RXRa partner concentration 90 nM)
Method in brief: as §1

[8] = system: PPARg:RXRa 270nM:90nM, anti-RXR (NR concentration 270 nM, RXRa partner concentration 90 nM)
Method in brief: as §1

[9] = system: PPARg:RXRa 30nM:10nM, anti-RXR (NR concentration 30 nM, RXRa partner concentration 10 nM)
Method in brief: as §1

[10] = system: PPARg:RXRa 90nM:30nM, anti-RXR (NR concentration 90 nM, RXRa partner concentration 30 nM)
Method in brief: as §1

[11] = system: PPARg:RXRa DBDmut IVT, anti-RXR (DBD mutation: RXRa K156A/R161A, NR concentration 270 nM, RXRa partner concentration 90 nM)
Method in brief: as §1

[12] = system: PPARg:RXRa IVT, anti-PPARg (NR concentration 270 nM, RXRa partner concentration 90 nM)
Method in brief: as §1

[13] = system: PPARg DBDmut:RXRa IVT, anti-PPARg (DBD mutation: PPARg1 K132A/R137A, NR concentration 270 nM, RXRa partner concentration 90 nM)
Method in brief: as §1

[14] = system: PPARg DBDmut IVT, anti-PPARg (DBD mutation: PPARg1 K132A/R137A, NR concentration 270 nM)
Method in brief: as §1

[15] = system: PPARg homodimer (NR concentration 180 nM)
Method in brief: as §1

[16] = system: PXR:RXRa (NR concentration 270 nM, RXRa partner concentration 90 nM)
Method in brief: as §1

[17] = system: PXR homodimer (NR concentration 270 nM)
Method in brief: as §1

[18] = system: RARa:RXR (NR concentration 270 nM, RXRa partner concentration 90 nM)
Method in brief: as §1

[19] = system: RARa homodimer (NR concentration 270 nM)
Method in brief: as §1

[20] = system: RARb:RXRa (NR concentration 270 nM, RXRa partner concentration 90 nM)
Method in brief: as §1

Sequence | PBM binding z-score [1] | PBM binding z-score [2] | PBM binding z-score [3] | PBM binding z-score [4] | PBM binding z-score [5] | PBM binding z-score [6] | PBM binding z-score [7] | PBM binding z-score [8] | PBM binding z-score [9] | PBM binding z-score [10] | PBM binding z-score [11] | PBM binding z-score [12] | PBM binding z-score [13] | PBM binding z-score [14] | PBM binding z-score [15] | PBM binding z-score [16] | PBM binding z-score [17] | PBM binding z-score [18] | PBM binding z-score [19] | PBM binding z-score [20]
AGAATGAGGTTCCCAAAGATCAGGGAAACGCTTG | -0.395 | -0.315 | -0.36 | -0.576 | -0.694 | 0.11 | 0.423 | 0.0468 | 0.142 | 0.0809 | 0.186 | 0.311 | 1.11 | 0.173 | 0.224 | -0.152 | -0.346 | 0.182 | -0.181 | -0.0949
TATACAGGGTCAAAGGCCAGTGTACGAATGTCGA | 6.89 | 6.1 | 2.61 | 4.74 | 2.33 | 6.22 | 8.3 | 7.38 | 4.93 | 7.23 | 1.89 | 5.07 | 2.16 | 0.623 | 2.38 | 4.13 | 0.622 | 5.66 | 0.468 | 4.57
CCAGACAGGTGGAAGGTAACTCAGTCTGGTACGC | -0.299 | -0.335 | -0.385 | -0.402 | -0.752 | 0.13 | 0.719 | 1.5 | -0.203 | 0.663 | -0.367 | -0.196 | -1.35 | -1.42 | 0.35 | -0.242 | -0.0179 | -0.223 | 0.246 | -0.313
TTACCAAGGAGAGCTGAGGTCGTTGATCCAACTC | 0.524 | -0.0675 | -0.298 | 0.248 | -1.1 | 0.632 | -0.233 | 0.453 | 0.297 | 0.316 | -0.667 | -0.449 | -0.504 | -0.387 | 0.217 | 1.29 | 0.364 | 0.846 | -0.664 | 0.145
CCTAGCAGGCCAATCTGGGTCACTAAAGGCTTGA | 0.156 | 0.884 | -0.513 | 0.511 | -0.766 | 2.87 | 1.97 | 1.83 | -0.068 | 0.891 | 4 | 4.94 | -0.0852 | -0.774 | 0.49 | 0.325 | -0.597 | 1.13 | -0.281 | 1.23
TCTTGTAAATCAAAGGTTAAGAAAGCCGAAGCCT | 1.34 | 2.53 | 0.811 | 1.94 | 0.621 | 3.08 | 3.23 | 5.39 | 4.93 | 5.88 | 1.48 | 1.25 | 0.212 | 0.506 | 1.05 | 1.42 | -0.311 | 2.32 | 0.632 | 1.87
TCATATAGGTAAAAGGTGAAAATCGGTGTGGTAA | 2.32 | 2.08 | 0.347 | 2.14 | 0.2 | 5.34 | 9.36 | 8.69 | 8.68 | 9.26 | 5.1 | 5.08 | 1.43 | 0.511 | 2.07 | 1.97 | 0.321 | 3.05 | 1.48 | 1.78
GGAACGAGGGCAAAGTTGATAGCATCTGTCGACG | 1.45 | 0.921 | -0.231 | 1.07 | -0.272 | 4.11 | 6.65 | 7.24 | 5.84 | 7.47 | 3.97 | 4.32 | 0.506 | -0.103 | -0.0124 | 1.14 | -0.0271 | 1.56 | -0.075 | 2.37
CCTTACGTGTCAAGGTTATAGCACGGGTGGTACG | 0.976 | 0.929 | 0.288 | 0.638 | 0.609 | 1.36 | 0.992 | 0.8 | 0.3 | 0.364 | 0.564 | 0.962 | -0.292 | 0.0662 | 0.942 | 0.998 | 0.776 | 1.16 | 1.18 | 1.57
CGTCCAAGGTCATAGGAGGTCGGTGAAGACAGAT | 7.17 | 6.22 | 1.31 | 4.11 | 0.234 | 5.36 | 4.31 | 4.86 | 1.6 | 3.35 | 2.55 | 3.51 | -0.173 | 0.224 | 2.9 | 6.03 | 1.77 | 4.4 | 0.95 | 4.89
TCTATAAGTTGAAGGGCAACCGACGAGTCCGTTT | 0.654 | 0.764 | -0.0358 | 0.57 | 0.00788 | 1.27 | 0.844 | 2.82 | 3.72 | 3.29 | 2.03 | 0.839 | 0.713 | 0.947 | 0.68 | 0.812 | 0.652 | 0.558 | 0.192 | 1.93
TCTTGTTGATCAACAGGAGGTTAAGAAAGATCGA | -0.388 | 1.08 | 0.0425 | 0.962 | -0.0113 | 1.21 | -0.165 | 1.01 | 2.18 | 2.1 | 0.718 | 0.445 | 1.15 | 0.996 | -0.401 | 0.703 | -0.344 | 0.688 | -0.505 | 0.432
AATATTAGTTGAGACGAGGGCAACCGATAGGTTG | 0.383 | 0.45 | 0.595 | 0.306 | 0.174 | 0.507 | 0.897 | 0.51 | 0.0399 | 0.408 | 0.326 | 0.882 | 0.648 | 0.786 | 1.36 | 1.71 | 1.48 | 1.4 | 2.43 | 1.26
ATACCAAGGGGATCGTGAGGTCGTTGATACTAAC | 0.492 | 0.487 | 0.291 | 1.26 | -0.272 | 0.97 | 0.267 | -0.0276 | -0.375 | -0.365 | -0.449 | -0.121 | -0.0494 | 0.0346 | -0.227 | 1.68 | 0.87 | 1.52 | -0.222 | 0.379
CGAACTAGGTCAGATCAGGACAGTGAAGGATGAT | 2.96 | 0.93 | -0.182 | 0.466 | -0.387 | 3.07 | 5.57 | 4.64 | 1.82 | 3.82 | 7.59 | 7.23 | 0.934 | 0.164 | 1.18 | 1.83 | 0.129 | 1.19 | -0.0983 | 3.17
